Measurements from PubChem BioAssay (NCI).
The panel holds about 79,000 compounds, 15% with a hit somewhere; the sample as a whole holds those more often. The source made the active and inactive calls. No stated cut-off is given here; in the data, active means growth inhibition above about 70%; inactive means the rest.

Tests used:
[1] = NCI Yeast Anticancer Drug Screen. Data for the rad50 strain (AID 155);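 further: 0% = growth of vehicle-only cultures of the same strain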; settings: S. cerevisiae rad50 strain growth inhibition, active compounds read high
In short: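 Yeast carrying a defined DNA repair defect were exposed to test compounds, and growth was compared with vehicle-treated controls to give percent inhibition.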

[2] = NCI Yeast Anticancer Drug Screen. Data for the mec2-1 strain (AID 157); settings: S. cerevisiae mec2-1 strain, active compounds read high
In short: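 Test agents were screened against the mec2-1 yeast strain, with defined DNA repair or cell cycle alteration. Growth was scored as inhibition against vehicle-only controls.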

[3] = NCI Yeast Anticancer Drug Screen. Data for the sgs1 mgt1 strain (AID 161);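 further: 0% = growth of cultures given vehicle only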; settings: S. cerevisiae sgs1 mgt1 strain, active compounds read high
In short: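 Read-out: growth inhibition vs vehicle controls. Cells: mutant yeast strain deficient in DNA damage repair.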

[4] = NCI Yeast Anticancer Drug Screen. Data for the cln2 rad14 strain (AID 165);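 further: 0% = growth equal to vehicle treated cultures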; settings: S. cerevisiae cln2 rad14 strain, active compounds read high
In short: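 Growth of compound-exposed yeast (cln2 rad14 genotype) measured and expressed as inhibition relative to vehicle.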

[5] = NCI Yeast Anticancer Drug Screen. Data for the bub3 strain (AID 167); settings: S. cerevisiae bub3 mutant strain, active compounds read high
In short: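 Compounds were applied to a genetically altered yeast strain carrying a cell-cycle control defect. Growth inhibition was scored against vehicle-treated controls.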

[6] = NCI Yeast Anticancer Drug Screen. Data for the mlh1 rad18 strain (AID 175); settings: S. cerevisiae mlh1 rad18 strain growth inhibition, active compounds read high
In short: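 In this whole-cell yeast screen, a strain with altered DNA damage repair is challenged with compound, and its growth is measured against matched vehicle-treated controls.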

[7] = at 5.0 µM (retest, dose inferred, filed as 0.5)
[8] = at 50.0 µM (retest, dose inferred, filed as 5.0)

Measured: growth inhibition

Cc1nn(CCO)c(=O)c(C#N)c1C
inactive: [1]; [7] 1% | [1]; [8] 17% | [1]; at 50.0 µM 66.2% | [2]; [7] 5% | [2]; [8] 16% | [2]; at 50.0 µM 49% | [3]; [7] 2% | [3]; [8] 14% | [3]; at 50.0 µM 61.7% | [4]; [7] -1% | [4]; [8] -5% | [4]; at 50.0 µM 11.7% | [5]; [7] 19% | [5]; at 50.0 µM 34.1% | [6]; [7] 5% | [6]; [8] 30% | [6]; at 50.0 µM 50.5%
active: [5]; [8] 77%

CS/C(=N\C(=S)Nc1ccccc1)Nc1ccccc1
inactive: [1]; [7] 0% | [2]; [7] 25% | [3]; [7] 38% | [4]; [7] 22% | [5]; [7] 34% | [6]; [7] 22%
active: [1]; [8] 95% | [1]; at 50.0 µM 99.2% | [2]; [8] 94% | [2]; at 50.0 µM 99.4% | [3]; [8] 97% | [3]; at 50.0 µM 96.3% | [4]; [8] 96% | [4]; at 50.0 µM 97.3% | [5]; [8] 98% | [5]; at 50.0 µM 99% | [6]; [8] 95% | [6]; at 50.0 µM 98.1%

c1cc(Nc2ccc(Nc3ccc(CN4CCCCC4)cc3)cc2)ccc1CN1CCCCC1
inactive: [1]; [7] 39% | [2]; [7] 31% | [3]; [7] 66% | [4]; [7] 54% | [5]; [7] 63% | [6]; [7] 36%
active: [1]; [8] 98% | [1]; at 50.0 µM 81.8% | [2]; [8] 99% | [2]; at 50.0 µM 89.8% | [3]; [8] 99% | [3]; at 50.0 µM 90.9% | [4]; [8] 99% | [4]; at 50.0 µM 83.2% | [5]; [8] 99% | [5]; at 50.0 µM 89.2% | [6]; [8] 98% | [6]; at 50.0 µM 87.5%

CC(c1ccccc1)c1cc(C(C)(C)C)ccc1O (stereo not given)
inactive: [1]; [7] -4% | [2]; [7] -25% | [3]; [7] -2% | [4]; [7] -12% | [5]; [7] -8% | [6]; [7] -19%
active: [1]; [8] 99% | [1]; at 50.0 µM 99.6% | [2]; [8] 100% | [2]; at 50.0 µM 99.8% | [3]; [8] 71% | [3]; at 50.0 µM 99.7% | [4]; [8] 100% | [4]; at 50.0 µM 99.3% | [5]; [8] 99% | [5]; at 50.0 µM 99.4% | [6]; [8] 99% | [6]; at 50.0 µM 99.3%

COc1ccc(C(=O)CC(=O)c2ccccc2)cc1
active: [1]; [8] 99% | [2]; [8] 99% | [3]; [8] 99% | [4]; [8] 99% | [5]; [8] 99% | [5]; at 50.0 µM 80% | [6]; [8] 99%
inactive: [1]; [7] 1% | [1]; at 50.0 µM -6.2% | [2]; [7] -1% | [2]; at 50.0 µM 17.8% | [3]; [7] 2% | [3]; at 50.0 µM 20.4% | [4]; [7] -15% | [4]; at 50.0 µM -17.3% | [5]; [7] 24% | [6]; [7] 0% | [6]; at 50.0 µM 14.1%

COc1cc(OC)c(OC)cc1/C=C\c1nccc2ccccc12
inactive: [1]; [7] 1% | [1]; [8] 51% | [2]; [7] -3% | [2]; [8] 12% | [3]; [7] -4% | [3]; [8] 23% | [4]; [7] 4% | [4]; [8] 0% | [4]; at 50.0 µM 65.4% | [5]; [7] -6% | [5]; [8] -6% | [6]; [7] -3% | [6]; [8] 12%
active: [1]; at 50.0 µM 92.9% | [2]; at 50.0 µM 92.5% | [3]; at 50.0 µM 93.7% | [5]; at 50.0 µM 91.3% | [6]; at 50.0 µM 94.2%

C(=N\Nc1c2ccccc2nc2ccccc12)/c1ccc2c(c1)OCO2
inactive: [1]; [7] 0% | [2]; [7] 7% | [3]; [7] 0% | [4]; [7] 2% | [5]; [7] -11% | [6]; [7] 1%
active: [1]; [8] 97% | [1]; at 50.0 µM 99.3% | [2]; [8] 99% | [2]; at 50.0 µM 84.8% | [3]; [8] 99% | [3]; at 50.0 µM 99.4% | [4]; [8] 89% | [4]; at 50.0 µM 82% | [5]; [8] 93% | [5]; at 50.0 µM 99.2% | [6]; [8] 98% | [6]; at 50.0 µM 99.3%

Cn1c(=O)c2c(nc(OCC(C)(C)C)n2C)n(C)c1=O
inactive: [1]; [7] 4% | [1]; [8] 2% | [1]; at 50.0 µM -5.2% | [2]; [7] 0% | [2]; [8] 5% | [2]; at 50.0 µM 10.9% | [3]; [7] 3% | [3]; [8] -1% | [3]; at 50.0 µM 26.1% | [4]; [7] 9% | [4]; [8] 8% | [4]; at 50.0 µM 8.75% | [5]; [7] 0% | [5]; [8] 3% | [5]; at 50.0 µM 16.9% | [6]; [7] -13% | [6]; [8] 3% | [6]; at 50.0 µM 23.8%

CCCCCC(/C=N/NC(N)=S)C(O)(C(F)(F)F)C(F)(F)F (stereo not given)
active: [1]; at 50.0 µM 77.6% | [3]; at 50.0 µM 73% | [4]; [8] 77% | [5]; [8] 77% | [6]; [8] 78%
inactive: [1]; [7] -21% | [1]; [8] 51% | [2]; [7] -17% | [2]; [8] 47% | [2]; at 50.0 µM 62.4% | [3]; [7] -7% | [3]; [8] 28% | [4]; [7] -11% | [4]; at 50.0 µM 61% | [5]; [7] -11% | [5]; at 50.0 µM 35% | [6]; [7] -27% | [6]; at 50.0 µM 67.9%

[N-]=[N+]=CC(=O)c1ccc(C(=O)C=[N+]=[N-])cc1
inactive: [1]; [7] 8% | [2]; [7] 12% | [3]; [7] 10% | [4]; [7] 8% | [5]; [7] 5% | [6]; [7] 11%
active: [1]; [8] 95% | [1]; at 50.0 µM 99.2% | [2]; [8] 99% | [2]; at 50.0 µM 99.5% | [3]; [8] 95% | [3]; at 50.0 µM 99.4% | [4]; [8] 98% | [4]; at 50.0 µM 98.7% | [5]; [8] 98% | [5]; at 50.0 µM 99.5% | [6]; [8] 95% | [6]; at 50.0 µM 99.2%
